Source: PubChem BioAssay (Tox21)
Where “and” joins values, the source holds several entries; their conditions need not be identical. Equal entries are not always repeated. Some compounds were tested as several samples or in several runs, with calls that do not always agree. Calls of active or inactive are those of the source. Where a call stands in place of a potency, no number is given. Calls come from the whole dose curve; as a rule, active = well fitted activation curve with a large enough effect in the repeat runs; inconclusive = weak or mixed curves; inactive = flat fitted curve, though single readings scatter.

experiment: A CellTox Green Cytotoxicity Assay to monitor cytotoxicity in HEK293 cells - 0 hour (AID 1224869); conditions: CellTox Green fluorescence; series mostly up to 76.8 µM; cytotoxicity: at the top concentration; note: nearly all actives have a fitted effect of over 50% in size
Procedure, shortened: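 Cells (HEK293, 600/well) and dye reagent are dispensed together. After 5 h at 37 C, 23 nL compound is pinned in. Plates stay at 37 C for 40 h with fluorescence read at 0h, 8h, 16h, 24h, 32h and 40h.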
Potency is the fitted concentration of half-maximal effect.

Compound | Potency | cytotoxicity
CCN(N=O)C(N)=O | inactive | 
Cc1cc(C)cc(C)c1 | inactive | 
Oc1c(Cl)c(Cl)c(Cl)c(Cl)c1Cl | inactive | 
COP(=O)(OC)OC |  | 1.39% (inactive)
CCC(C)(C)c1ccc(O)cc1 | inactive | 
C1=Cc2cccc3cccc1c23 | inactive | 
Oc1cc(Cl)ccc1Cl | inactive | 
Nn1cnnc1 | inactive | 
O=[N+]([O-])c1cccc2ccccc12 | inactive | 
N#CCCCl | inactive | 
O=S(=O)(Oc1ccc(Cl)cc1)c1ccc(Cl)cc1 | inactive | 
C=C(C)C(=O)OCC1CO1 (centres undefined) | inactive | 
Nc1cccnc1 | inactive | 
CCCCC(CC)COC(=O)Cl (centres undefined) | inactive | 
Cc1cc(Cl)ccc1OCCCC(=O)O | inactive | 
O=C(Nc1ccc(Br)cc1)c1cc(Br)cc(Br)c1O | inactive and 38.9 µM (active) | 
c1ccc(N=Nc2ccccc2)cc1 | inactive | 
C#C[C@]1(O)CC[C@H]2[C@@H]3CCC4=CC(=O)CC[C@]4(C)[C@H]3CC[C@@]21C | inactive | 
O=P(O)(O)CCCl |  | -1.15% (inactive)
CCN(CC)N=O | inactive | 
O=P(Oc1ccccc1)(Oc1ccccc1)Oc1ccccc1 | inactive | 
N#Cc1cc(Br)c(O)c(Br)c1 | inactive | 
COP(=S)(OC)Oc1ccc([N+](=O)[O-])cc1 | inactive | 
c1nc[nH]n1 | inactive | 
